Results as given in the supplement of paper PMC3334620.
Whole data set: some 33,000 sequences, median “E-score (-0.5 to 0.5)” near -0.016, cut for the highest 2% near 0.32. This is one part of a sample in which the highest values are shown more often than they occur.

Biological target: T1, Stp1 (UniProt B3LFK1)
T1 sequence: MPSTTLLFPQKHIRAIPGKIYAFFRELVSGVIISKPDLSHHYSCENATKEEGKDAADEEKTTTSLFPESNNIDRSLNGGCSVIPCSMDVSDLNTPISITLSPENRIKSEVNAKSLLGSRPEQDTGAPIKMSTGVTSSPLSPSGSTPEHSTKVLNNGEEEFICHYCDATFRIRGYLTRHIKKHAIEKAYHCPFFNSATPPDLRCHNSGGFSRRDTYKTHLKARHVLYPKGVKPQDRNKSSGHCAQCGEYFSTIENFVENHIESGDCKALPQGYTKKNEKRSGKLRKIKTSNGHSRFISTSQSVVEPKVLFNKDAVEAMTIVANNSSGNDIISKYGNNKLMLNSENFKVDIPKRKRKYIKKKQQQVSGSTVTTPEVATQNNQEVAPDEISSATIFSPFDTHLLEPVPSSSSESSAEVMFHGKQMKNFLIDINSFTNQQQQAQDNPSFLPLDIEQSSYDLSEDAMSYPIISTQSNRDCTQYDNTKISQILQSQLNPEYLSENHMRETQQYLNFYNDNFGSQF
Assay: PBM E-score (8-mer binding enrichment) (E-score (-0.5 to 0.5)); higher = stronger / more preferred TF binding
Conditions: protein concentration: 200 nM; construct: GST-full length
Summary of the method: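 Each ungapped eight-base word and its reverse complement, pooled, received an E-score from the Universal PBM Analysis Suite. Underlying scans, normalised with masliner, recorded fluorescent anti-GST bound to GST-tagged yeast transcription factors. These were applied at about 100-200 nM to universal all-10-mer Agilent arrays double-stranded by primer extension.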

Sequence	PBM E-score
ACCCTAGA	-0.227
CTGGCACA	-0.187
CCGATGCC	0.264
CCACACGA	-0.105
TAGCAGGA	-0.226
ACAGCGCC	0.249
ACGGCAGC	0.406
AGAACCTA	-0.109
ATTTGCCA	-0.0687
GCCTCACC	0.327
TAGCGCTA	-0.0704
CTAAGGGC	-0.224
GAGGCAGC	0.0343
CAGCGCGG	0.211
GCCGCGGA	0.343
AGGCGACG	0.209
AACAGAGC	0.00906
CCCGGCTA	-0.148
CCCGCAAC	0.097
GATGTGCC	0.185
CGGCACAG	0.398
AAGGAGCC	-0.0111
ATTAGATA	0.11
ATGCCGCA	0.468
CGCTGAAG	-0.108

Sequence	PBM E-score
CCCGCAGA	0.06
ACGCGGCA	0.479
CACGGTAC	0.0963
CGCATTAC	-0.0452
AGGTGCCG	0.385
AAGGCGAA	0.197
GCCGAACA	0.114
GACCGAGC	-0.228
CGCCTTCC	0.206
CCATACGG	0.395
AAGCCGTC	0.296
CACGAGGG	-0.253
CCCAATCA	-0.0533
TCTCAACA	0.0271
CAACGCCA	0.0795
CGAGCGGA	0.114
CCCGCGGC	0.411
AACGCCCA	0.122
ATGTTACA	0.182
GGCCCCCA	-0.406
ACGAGCCA	-0.0521
AAGGGATA	-0.00219
AGCTTACA	0.0627
CAACCAGG	-0.196
AACGGGGA	-0.0385

Sequence	PBM E-score
CTGAAGGC	-0.14
GAAGCGCA	-0.0259
GCGGCACA	0.463
CTCGGCAG	0.117
AGGCGATC	0.128
ATGAAGAC	0.0861
ACTTAGGC	-0.0486
ATGCCGCC	0.386
AAATGCCC	-0.108
AACGGCGC	0.477
AAGCTCAA	-0.135
AGGGGGGG	-0.287
CCTAGCTC	-0.268
CAGTCTGA	-0.0528
GACGCTCA	-0.136
GGGGCAGA	-0.0961
AGGCCGGG	-0.163
CAGCATCC	-0.252
CCGTGGCA	0.357
CCGTCATA	0.0738
ACAGATAG	-0.0308
GGCACGCA	0.288
GGGCAGAA	0.0536
AAGGCACT	0.323
AGCACGGG	0.14

Sequence	PBM E-score
CAGATTTA	0.198
CATAAGGG	-0.0274
ACCAAACA	0.201
ACCGGCGC	0.3
ATGCCTTG	0.274
AGAAGTTC	0.0255
CTACCGCA	0.0499
GAACGGGA	-0.0828
TGGCGCAA	0.298
GATCCTAC	-0.1
TCGGCAGA	-0.0589
ACGGCCGT	0.401
GTACGGCA	0.48
ATTGCCCG	-0.0444
CTGCGGTA	0.0752
AAACGGGT	0.188
GGCGGAAC	0.125
TATTAGCA	0.0213
AAGGCGGG	-0.112
GAGAACAA	0.145
AAGGCGAT	0.329
GATGCAGA	-0.0503
GGCCGTAA	0.192
AGCAAGGC	0.29
CCACACGG	0.385

Sequence	PBM E-score
ACCGTTTA	0.168
GCATAGAA	0.133
ACGCGCCG	0.412
GACGGCGC	0.451
GAAGGCGC	0.333
TATCGTCA	-0.0796
ACGCGGCG	0.488
GTCGCGGA	-0.0678
CTAGAAAA	-0.0127
AAGCCGTA	0.398
AGGCCGTA	0.298
AGGCGCCC	0.232
AATACGGC	0.453
GCCTCGAC	0.0115
CCCCCTAG	-0.354
CTGCCAGC	-0.204
GAAGGCGA	0.129
TCGTACAA	0.157
CCGTACGG	0.341
CACTCTCG	-0.0668
CGGCGCCC	0.38
GAGGGTAC	-0.22
ATACCGTA	0.133
CAGACGGA	0.0941
AATAAATG	0.219

Sequence	PBM E-score
AGACAAAG	0.00552
CAAAGGCA	0.184
CGACTGCG	-0.098
GGCGCTGA	0.327
ACGGTCTC	-0.041
AATTTGCA	-0.0371
AACACTCT	0.00778
ACGGCAGA	0.367
CGTTGACA	0.0374
CTGACCAG	-0.136
CTCGCCTC	0.00469
CGTACGGC	0.482
CGTGCGGA	0.3
CCCGTGAG	-0.0263
CAAGCCCA	-0.0787
ATAGTTCG	0.0223
GTAAGAGA	-0.0111
GCCATGCC	0.324
CTATCGCC	0.0882
AGGGCAAA	0.0608
AAGCGCCG	0.465
GGCGCCGA	0.421
GGAGTGAA	-0.0852
GAAGGGCA	0.231
ACGGCTGC	0.289

Sequence	PBM E-score
TAAGATGA	0.0182
AGGCGCTG	0.311
CATGCGGC	0.459
AAGCCGCA	0.386
ACCTAGAT	-0.159
ACGTGCAG	0.105
GCAACCTA	0.081
GGACTACC	-0.286
AACCCGCA	-0.00015
AAGCGGAG	-0.0617
TTCGGCAA	0.088
AAACATTT	0.0291
CAGGGCGG	-0.116
AGCAATTA	0.0484
CTGGCGCC	0.314
AGTATTCG	0.0476
ACGTATGA	0.15
ACCGCCGG	-0.0408
ACGTGCGA	0.00881
CACGCATC	0.0489
AACGCCTC	0.225
AATAACTG	0.0806
CGCGGTAG	0.0224
ATCCGTAG	0.112
AAAGTCTG	-0.115

Sequence	PBM E-score
ATAGAAAT	0.197
AGGTGCCC	-0.0256
AGCGCGGC	0.402
ACCCATAC	-0.0919
CGCCGAAC	0.347
CCGCGTGA	0.313
GGGCTGAC	-0.134
CCTGCCCA	-0.259
GATGGCAC	0.196
CAAGAGTC	-0.177
CGCGCGGA	0.256
AGGCGGTA	-0.0932
GCCGCTCC	0.398
CACGCGCC	0.291
CGAGGCCA	-0.178
ACGCGCCT	0.34
CGGGCCAG	-0.159
ATACGCCC	-0.157
ACCACGGG	-0.0439
CCCTTCTC	-0.259
CGAGGGCG	-0.052
CTACGGTA	-0.146
TACCGCAA	0.117
GCACGGCC	0.415
GCGCCGCC	0.454

Sequence	PBM E-score
AAGGCCGC	0.314
AAGGCTCA	0.16
ATGCGGCA	0.467
ATGCCGAC	0.0658
AATGCCGG	0.137
AAGGCGCC	0.424
GCATTTCC	0.146
CGCGTGCC	0.325
AGTCATTG	-0.381
CGCCTTAC	0.405
CGGCGTAC	0.36
GGCTGACA	0.0532
ATTCTACA	0.221
CCTCCAGA	0.0135
CAAAGGGG	-0.262
TCGGCCCA	-0.116
AGAGGCAA	0.0357
ACCGTAAA	0.0391
AATAGTAA	0.0925
ATGCTGAC	-0.0531
ACGAGGCA	0.37
ATGCCGCG	0.475
CGGCGACC	0.203
ATCTTTGC	0.262
CCGCATTC	0.105

Sequence	PBM E-score
CGGCTCAC	0.213
CGCGTTTA	-0.0505
TGGGACAA	-0.23
ACTTAAAT	0.0505
ACCGTACA	0.117
GGGCACGA	0.133
AAGACGCC	0.321
ACTGGCTC	-0.267
ACGTGCCG	0.39
AAGGCAAC	0.274
AAGCGGCC	0.282
CTCACAAA	0.109
GTGCCGCA	0.483
AACGGCCC	0.235
AAGCGCTT	0.0783
GGGCCGTA	0.369
ACGTAGTA	0.103
CAAGCGCC	0.219
ATTACGGG	-0.199
ACGCGGTA	0.0505
CTACCTCA	-0.152
CGAACGTA	-0.0114
ACGGGTGC	0.105
GCCTAGCC	0.0204
ACACGCCG	0.351

Sequence	PBM E-score
CGTACGGA	0.302
GAGCGGCC	0.156
CTAAGAGC	-0.0921
CGCGCCCC	0.209
GAGATAGC	-0.111
GGCCGCGA	-0.0392
CCCGCATA	0.21
ATGCGGCC	0.331
GGATGAGA	-0.157
CTGTGCCC	0.242
AAGCTGTC	-0.113
AGTATAGG	-0.0433
CACCGTAC	0.121
ACGCCTCA	0.313
ACGGCTTC	0.417
CCAGCGCC	0.235
CTCTGGCA	-0.203
AAGCTGTG	-0.106
AAAGCGCT	0.16
AGCGAAAG	-0.138
CTGCGCTC	-0.214
ATAAAGGA	-0.201
AGCCTTGG	-0.138
CCCGTACA	-0.0395
CCATGCCA	0.148

Sequence	PBM E-score
CATGCCGA	0.188
AGTACGGG	-0.156
CACGAGGC	0.415
ATTGCTAC	0.0429
ATGCGGAG	-0.0518
ACGGAATA	0.0278
CAGCGGCC	-0.111
CCCACGGC	0.417
AGAAGGCG	0.2
CATATAAG	0.118
AATAGACC	-0.159
TCCGTAAA	0.0695
AAGACGAA	0.0123
ACCAAGTG	-0.0911
AAGAACGC	0.185
CCGGCAAC	0.0817
AGTATATG	-0.0746
CTGAGCGC	0.0168
ACCGCATA	0.0344
CCCTGCCG	0.161
CGCGCAGA	0.22
